Laboratory results: PubChem BioAssay AID1851 (National Center for Advancing Translational Sciences (NCATS), 2009)
Where “and” joins values, the source holds several entries; their conditions need not be identical. Equal entries are not always repeated. Hit rate of the full screen: of about 16,000 compounds, about 2,600 (16%) were called active. About 20% were inconclusive and are not listed. The call rests on the fitted dose curve; in most records, active means well fitted curve in the direction sought with a large enough effect; inconclusive means small, poorly fitted or top-dose-only effect, or effect the other way; inactive means no such curve, though single readings can be large or run the other way. A selection follows. A structure can be active in one record and inactive in another.

biological target: Cytochrome P450 2D6 (Homo sapiens) (UniProt P10635); test: Cytochrome panel assay with activity outcomes; conditions: recombinant CYP, pro-luciferin dealkylation, luminescence, p450-cyp2d6; series mostly up to 57.1 µM; activity, negative = inhibition: at the top concentration
Sequence (P10635 whole entry, looked up): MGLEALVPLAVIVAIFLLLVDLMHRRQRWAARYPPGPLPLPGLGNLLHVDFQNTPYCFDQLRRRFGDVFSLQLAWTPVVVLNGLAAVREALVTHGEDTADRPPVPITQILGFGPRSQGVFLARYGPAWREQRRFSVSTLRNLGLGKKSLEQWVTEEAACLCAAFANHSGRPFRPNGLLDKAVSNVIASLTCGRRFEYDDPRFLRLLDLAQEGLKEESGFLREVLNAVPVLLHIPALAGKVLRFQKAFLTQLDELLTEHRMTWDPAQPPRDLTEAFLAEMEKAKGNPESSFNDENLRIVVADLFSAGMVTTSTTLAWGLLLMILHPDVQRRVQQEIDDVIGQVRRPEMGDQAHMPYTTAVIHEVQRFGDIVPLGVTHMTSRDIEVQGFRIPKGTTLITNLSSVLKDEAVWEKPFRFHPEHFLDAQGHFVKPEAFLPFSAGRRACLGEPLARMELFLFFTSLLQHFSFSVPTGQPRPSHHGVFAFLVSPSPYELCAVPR
On the % scale 0 is the no-effect control and ±100 the full control effect.

| Compound | activity, negative = inhibition | AC50 |
| --- | --- | --- |
| Cc1nc(NS(=O)(=O)c2ccc(Br)cc2)c2c3c(sc2n1)CCC3 | -1.48% (inactive) | – |
| Cn1c(=O)n(CCC(=O)O)c2ccccc21 | 4.54% (inactive) | – |
| COc1ccccc1-c1cc(-n2ccnc2)ncn1 | – | 12.6 µM (active) |
| COc1ccc(C(=O)N/N=C2/SCC(=O)N2Cc2ccc3c(c2)OCO3)cc1OC | – | 15.8 µM (active) |
| CCOc1c2ccc(C(=O)NC3CCCc4ccccc43)cc2nn1C (stereo not given) | – | 7.94 µM (active) |
| CCc1ccc2c(-c3cccc(Cl)c3)nc(=O)n(CC)c2n1 | -15% (inactive) | – |
| COc1ccc(OC)c2[nH]c(=O)c(CCNC(=O)COc3ccccc3)cc12 | -8.87% (inactive) | – |
| CN(C)Cc1ccccc1-c1cc(Nc2ccccc2)ncn1 | – | 12.6 µM (active) |
| CCOc1ccc(OCC)c(NC(=O)C2CCCN(S(=O)(=O)c3cccs3)C2)c1 (stereo not given) | -21.1% (inactive) | – |
| COc1cc(OC)cc(C(=O)NC(=S)Nc2ccc(Cl)c(C(=O)O)c2)c1 | -13.6% (inactive) | – |
| CC(C)CN1CCCC2(CCN(C(=O)c3csnn3)CC2)C1 | – | 5.01 µM (active) |
| c1ccc(-c2csc(Nc3nc(N4CCOCC4)nc(N4CCOCC4)n3)n2)cc1 | – | inactive |
| FC(F)(F)c1ccc(/C=N/N2CCN(Cc3cccc4ccccc34)CC2)cc1 | -19.8% (inactive) | – |
| COc1ccccc1-c1nccc(NCc2cccc(C)c2)n1 | – | 1.58 µM (active) |
| CCC(CC)C(=O)Nc1cccc(/C(C)=N\NC(=O)c2ccc(C)s2)c1 | 0.29% (inactive) | – |
| COC(=O)N/N=C\C=C\c1ccc2c(c1)OCO2 | – | 11.2 µM (active) |
| N=C(N)c1ccccc1 | 0.724% (inactive) | – |
| Cc1cccc[n+]1CC(=O)Nc1ccc([N+](=O)[O-])cc1Cl | -9.2% (inactive) | – |
| O=C(O)CNCCc1ccccc1 | 3.94% [at 11.4 µM] (inactive) | – |
| CCC1(C)Cc2c(sc3nnn(CC(=O)Nc4cccc5ccccc45)c(=O)c23)CO1 (stereo not given) | – | 15.8 µM (active) |
| Cc1c(NC(=O)NC(C)N2C(=O)C3C4C=CC(C4)C3C2=O)c(=O)n(-c2ccccc2)n1C (stereo not given) | 2.58% (inactive) | – |
| Cc1ccc(OC(=O)c2ccc(N3CCOCC3)c([N+](=O)[O-])c2)cc1 | -15.1% (inactive) | – |
| CC(=O)Nc1ccc(Nc2ncc([N+](=O)[O-])c(Nc3ccc(NC(C)=O)cc3)n2)cc1 | -4.74% (inactive) | – |
| CC(=O)Nc1ccc(OC[C@@H](O)CNC(C)C)cc1 | – | inactive and 3.16 µM (active) |
| COc1cccc2[nH]c3c(N4CC(C)CC(C)C4)ncnc3c12 (stereo not given) | – | 2 µM (active) |

| Compound | activity, negative = inhibition | AC50 |
| --- | --- | --- |
| Cc1cc(C)cc(NC(=O)N2CCCC2C(=O)Nc2ccc(-n3cnnn3)c(C)c2)c1 (stereo not given) | 1.05% (inactive) | – |
| O=C(O)c1cccc(N2CCCC2=O)c1 | – | 0.251 µM (active) |
| CCC(O)CNc1nc(-n2nc(C)cc2C)nc2sc3c(c12)CC(C)(C)OC3 (stereo not given) | -8.4% (inactive) | – |
| C/C(CCC(=O)OC[C@@H]1O[C@H](C#Cc2ccccc2)C=C[C@@H]1Oc1ccc(C)cc1)=N/OC[C@@H](C)[C@H](OCc1ccccc1)C(C)C | -14.2% [at 11.4 µM] (inactive) | – |
| Fc1ccccc1NC(=S)NCCc1ccccc1 | – | 15.8 µM (active) |
| COCc1c(C(=O)OCC(=O)N2c3ccccc3NC(=O)C2(C)C)oc2ccccc12 | 9.74% (inactive) | – |
| CC1CC(OCC(O)CN2CCN(Cc3ccccc3)CC2)CC(C)(C)C1 (stereo not given) | -25.2% (inactive) | – |
| O=C(c1cc(-c2ccncc2)nc2ccccc12)N1CCN(c2ccc(N3CCOCC3)nn2)CC1 | -13.7% (inactive) | – |
| O=C(O)c1cc(-c2ccc(-c3ccc(-c4cc(C(=O)O)c5cc(Cl)ccc5n4)cc3)cc2)nc2ccc(Cl)cc12 | 16.7% [at 11.4 µM] (inactive) | – |
| Cc1cc(Cl)ccc1Oc1ncc(-c2ccc(Cl)cc2)cn1 | 24% (inactive) | – |
| N#Cc1cccc(-c2cc(-n3ccnc3)ncn2)c1 | -20.9% (inactive) | – |
| CCCC1(C(=O)OC)C=C2C(=C(C(C)C)C(=O)C2C)CN1 (stereo not given) | -14.3% (inactive) | – |
| C[C@@H]1/C=C\CC(=O)OC[C@H](C)C(=O)N[C@@H](C)C(=O)OC1 | -1.56% [at 11.4 µM] (inactive) | – |
| COc1ncc2nc(-c3cn(C)c4ccccc34)c(=O)n(CCC#N)c2n1 | -0.812% (inactive) | – |
| CN(C)c1ncc2nc(-c3cc(F)cc(F)c3)c(=O)n(CCC#N)c2n1 | 0.117% (inactive) | – |
| Cc1cc(C)nc(NN2C(=O)/C(=C/c3ccccc3)SC2=S)n1 | 20% (inactive) | – |
| Cc1ccc2nc(N/N=C\c3cccc(C)n3)cc(C)c2c1 | – | 3.16 µM (active) |
| Cc1cccc(C)c1NC(=S)NC(=O)CCc1ccccc1 | -13.9% (inactive) | – |
| CCCCCOc1ccc(NC(=O)C(=O)NCCC2=CCCCC2)cc1 | – | inactive |
| Clc1ccc2oc(-c3cccnc3)nc2c1 | 6.45% (inactive) | – |
| N#Cc1c(N)nc2c(c1-c1cccc(O)c1)CCCCCC2 | -22.4% (inactive) | – |
| CCNc1ncc2nc(-c3cccs3)c(=O)n(Cc3cccs3)c2n1 | -19.8% (inactive) | – |
| O=C(Oc1ccccc1)N1CCC2(CCCN(c3ccccc3)C2)CC1 | -6.41% (inactive) | – |
| COc1cccc([C@H](O)Cn2cc(-c3ccc(CON=C(C)C)cc3)nn2)c1 | 4% [at 11.4 µM] (inactive) | – |
| CNC(=O)c1cc2c(cn1)[nH]c1ccccc12 | -7.85% (inactive) | – |

| Compound | activity, negative = inhibition | AC50 |
| --- | --- | --- |
| C[C@H](C[C@H](N)C(=O)O)C(=O)O | 12.6% (inactive) | – |
| CCOC(=O)CSc1cc(C(F)(F)F)nc(-c2ccccn2)n1 | 6.4% (inactive) | – |
| CSc1ccc(CNc2ccc(Cl)cc2)cc1 | -40.9% (inactive) | – |
| CCCN(C(=S)Nc1ccccc1)C1CCS(=O)(=O)C1 (stereo not given) | -4.85% (inactive) | – |
| COc1ccc(C2=NC(C(F)(F)F)(C(F)(F)F)c3c(n(C)c(=O)n(C)c3=O)N2)cc1 | 2.5% (inactive) | – |
| CC(C)n1c(=O)c2c(O)cc(=O)oc2c2ccccc21 | -10.6% (inactive) | – |
| CO/N=C(\C(=O)N[C@@H]1C(=O)N2C(C(=O)O)=C(COC(C)=O)CS[C@@H]12)c1csc(N)n1 | – | inactive |
| O=C(NCc1ccccc1Cl)C1CCN(S(=O)(=O)N2CCC3(CC2)OCCO3)CC1 | -3.92% (inactive) | – |
| O=C(N/C(=C\c1cccnc1)C(=O)N1CCOCC1)c1cccc(Br)c1 | 5.99% (inactive) | – |
| Cc1nc2cnc(N3CCN(C)CC3)nc2n(CCc2ccccc2)c1=O | – | 2.51 µM (active) |
| N#CCCn1c(=O)c(-c2cccc(C#N)c2)nc2cnc(Oc3ccccc3)nc21 | 5.63% (inactive) | – |
| CCC/C=C(\CCC)C(NS(=O)(=O)c1ccc(Cl)cc1)c1ccc(C(=O)OC)cc1 (stereo not given) | -8.65% (inactive) | – |
| Cn1cccc1C(=O)N1CCC2(CC1)CCN(c1cccc(-c3ccccc3)c1)CC2 | -1.91% (inactive) | – |
| N#Cc1cccc(-c2nc(NCCN3CCOCC3)c3ccccc3n2)c1 | – | 7.94 µM (active) |
| O=C(O)c1sc2cc(C(F)(F)F)cnc2c1-c1ccccc1 | 4.15% (inactive) | – |
| C=CCSc1nc(Oc2ccccc2)c2sccc2n1 | -26.5% (inactive) | – |
| COc1cc(C)cc(OC)c1/C=C\C(=O)O | 2.34% [at 11.4 µM] (inactive) | – |
| C[C@H]1C2=C3C(CC[C@H]4C(OCc5ccc(F)cc5C(F)(F)F)OC[C@](C)([C@@H]34)N(C(=O)OC(C)(C)C)C2)C(CO)C1CO (stereo not given in full) | -7.43% (inactive) | – |
| O=C1CCC[C@@H](C(C(=O)OCc2ccccc2)C(=O)OCc2ccccc2)C1 | -12.9% [at 11.4 µM] (inactive) | – |
| Cc1ccc(-c2csc(N3CCC(NS(=O)(=O)c4ccc5c(c4)OCCO5)CC3)n2)cc1 | 3.86% (inactive) | – |
| Cc1cccc(CNc2ncnc3ccc(-c4cccnc4)cc23)c1 | – | 12.6 µM (active) |
| Oc1ccc([C@@H]2CNCc3sccc32)cc1O | -12.1% (inactive) | – |
| O=c1c[n+](CCCC[n+]2cc(=O)o[nH]2)[nH]o1 | -2.36% [at 11.4 µM] (inactive) | – |
| CCOC(=O)c1c(NC(=O)c2ccc(S(=O)(=O)N3CCOCC3)cc2)sc2c1CCN(C)C2 | -15.6% (inactive) | – |
| CCOC(=O)CCN1C(=O)[C@H]2[C@H]3[C@H](O)[C@H](O)C/C(=N/OC/C=C(\C)CCC=C(C)C)[C@H]3CC[C@@H]2C1=O | 1.08% [at 11.4 µM] (inactive) | – |

| Compound | activity, negative = inhibition | AC50 |
| --- | --- | --- |
| Cc1nn(-c2ccccc2)c(-c2ccccc2)c1C(=O)O | -6.28% (inactive) | – |
| COc1cc(N2CCOCC2)ncn1 | 48.9% (inactive) | – |
| O=c1c(-c2cccs2)nc2cnc(Oc3ccccc3)nc2n1C1CC1 | 0.176% (inactive) | – |
| Nc1ccc(S(=O)(=O)Nc2ncccn2)cc1 | -3.37% [at 25.6 µM] (inactive) | – |
| Cc1cc2[nH]c(=O)c3ccccc3n2n1 | -11.2% (inactive) | – |
| CCOC(=O)CN(C(=O)CCC(=O)Nc1cc(C)on1)C(C(=O)NC1CCCC1)c1cccnc1 (stereo not given) | 27.1% (inactive) | – |
| CC(=O)[C@@]1(O)Cc2c(O)c3c(c(O)c2[C@H](O[C@H]2C[C@H](N)[C@H](O)[C@H](C)O2)C1)C(=O)c1ccccc1C3=O | 0.0095% (inactive) | – |
| CC1(C)CC(=O)C2=C(C1)N(Cc1ccccc1)C(=O)C2(O)C(F)(F)F (stereo not given) | 0.612% (inactive) | – |
| NC(=O)C(=O)O | 9.07% (inactive) | – |
| CN(C)c1ccc(-c2nccc(NCc3cccs3)n2)cc1 | – | 0.126 µM (active) |
| O=C(NCC1CCCO1)c1onc(CSc2ccccc2F)c1C(=O)O (stereo not given) | 0.926% (inactive) | – |
| COc1ccc(C(=O)N2CCC3(CCCN(C(=O)Nc4cccc(C#N)c4)C3)CC2)cc1 | -5.65% (inactive) | – |
| Cc1c(NC(=O)C2CCN(S(=O)(=O)c3ccc(Cl)cc3)CC2)c(=O)n(-c2ccccc2)n1C | 10.2% (inactive) | – |
| CO[C@@H]1COC(=O)[C@H](C)NC(=O)C/C=C\[C@@H](C)[C@@H](NS(=O)(=O)c2ccc(C)cc2)COC(=O)C/C=C\[C@@H]1C | 5.57% [at 11.4 µM] (inactive) | – |
| CCNc1ncc2nc(-c3cccc(C#N)c3)c(=O)n(CCC#N)c2n1 | – | 0.0316 µM (active) |
| Cc1ccccc1-c1cc(C(=O)n2cccn2)c2cc(Cl)ccc2n1 | -13.5% (inactive) | – |
| Cc1ccc(NC(=O)c2cc(Cl)nc3ccccc23)cc1 | – | 0.178 µM (active) |
| O=C(c1ccc2nc3ccc(Cl)cc3c(=O)n2c1)N1CCOCC1 | -14.8% (inactive) | – |
| Cc1ccc(C(=O)CN(C(=O)c2ccc(Cl)cc2)N2C(=O)c3ccccc3C2=O)cc1 | -2.54% (inactive) | – |
| CSc1nsc(SC)c1NC(=O)OCC1CCCO1 (stereo not given) | -5.43% (inactive) | – |
| COc1ccccc1CNC(=O)C1CCN(S(=O)(=O)N2CC(C)CC(C)C2)CC1 (stereo not given) | -2.76% (inactive) | – |
| O=C(CCCn1c(=S)[nH]c2ccc(Br)cc2c1=O)NCC1CCCO1 (stereo not given) | -8.4% (inactive) | – |
| CCNc1ncc2nc(-c3ccc(Cl)cc3)c(=O)n(C[C@H]3CCCO3)c2n1 | 5.84% (inactive) | – |
| CC(=O)Nc1ccc(N2CCCCC2)cc1 | -9.74% (inactive) | – |
| COc1cccc(-c2cc(NCc3ccccc3OC)ncn2)c1 | – | 15.8 µM (active) |
